Results reported in PMC12136788.
Numbering of substitutions follows the chain as printed. In all, about 24,000 sequences were measured (“enrichment r”: median about 0.99, highest 2% from about 3.7 on). The full list was thinned out, with the highest values kept by preference.

B1: chr14:89338683:89338684:+_ENSG00000165533_ENST00000346301|hu_hu|hu_hu_hu_mus_False|58_68 (ssRNA)
RNA: GGGAGUUCUACAGUCCGACGAUCGUGGUUGUUGUGGACCAGGGCCAGCCUGAAGCAUUGGUGGGCCAAAUUUGUAUCUCCUAUUCCCACAGCUAUGUGCCCCAGGUUGUACCAGACAUCAGCUGCCUCUUCUUCAUUUUCAGCCAACAGAGGAUUGAGCAUCA
B2: chr9:109937893:109937894:+_ENSMUSG00000032479_ENSMUST00000165876|mus_mus|motif|central (ssRNA)
RNA: GGGAGUUCUACAGUCCGACGAUCUUCACGUGGUUUUUCUUCAGUCUGUACAGUUCCUUUGUCUUUAAUUGGAACUGUUGCGGCUUUUGUUUCCAAGGGCAGUGCAAGAUCGGAGGCUGGAGCCAUGCUGUUGUCCACAAUCAGCAACAGAGGAUUGAGCAUCA
B3: 126495366_126496508_792_3pUTR_ENSMUSG00000040502_ENSMUST00000040307|mouse|control|control (ssRNA)
RNA: GGGAGUUCUACAGUCCGACGAUCAUUAGGCAGGGUUGGUGUGUGCAACGCACUGAGCCGUCACAGCGGCAAGGGCUCAGGAGCUCCCCCUGCUCCGGGCCUUGGAAGCAGAUCCUGCACUGGGGGGUUCGGAGCCCACUGUCCCAACAGAGGAUUGAGCAUCA
B4: chr7:149838571:149838572:-_ENSMUSG00000048583_ENSMUST00000000033|mus_mus|motif|central (ssRNA)
RNA: GGGAGUUCUACAGUCCGACGAUCCAUGUAUCACUUGGCAGUGCCAUCUCCUUAUCUGGCCAAACUUAUUCUACACUGGCGGGUCAUUGGUCCUCAUGGCGGGGGUGGUUGGGGAGCACCGGGCUCACCAUGUGGACAGGUGCUCAACAGAGGAUUGAGCAUCA
B5: chr6:74304526:74304527:-_ENSG00000119899_ENST00000355773|hu_mus|motif|central (ssRNA)
RNA: GGGAGUUCUACAGUCCGACGAUCCAAGUUUAUCAGUGUGUGUGUGUGUGUGUGUGUCCAUUUCAGCUUCAUUUCCGGUGCCCUUACCUUAUAUCAUACUGCCUUUCCUGCAGCCUGAUAUGUGAACCCAGUAUACGGCCUGGCCAACAGAGGAUUGAGCAUCA
B6: chr5:137088537:137088538:-_ENSG00000177733_ENST00000314940|hu_mus|motif|central (ssRNA)
RNA: GGGAGUUCUACAGUCCGACGAUCUCCCGCCCGCCCACCCGCCCCCCCAAAAAACACAAAUUAAAACAAGACAUUUUUUUGCGGGUAUAAAAACGACCAAGGUCCAAGUAAUAAUAAAAAAAUAGAGUCCAUCAAUGACUGUAACAACAGAGGAUUGAGCAUCA
B7: chr5:137088537:137088538:-_ENSG00000177733_ENST00000314940|hu_mus|FALSE|FALSE (ssRNA)
RNA: B6 RNA with G82U, G83A
B8: chr5:137088537:137088538:-_ENSG00000177733_ENST00000314940|hu_hu|FALSE|FALSE (ssRNA)
RNA: GGGAGUUCUACAGUCCGACGAUCCAGCAAGUUCACUCCCUCCCUCCCCCCAAAAAACACAAAUUAAAACAAGACAUUUUGCUAGUAUAAAAACGACCAAGGUCCAAGUAAUAAUAAAAAAAUAGAGUCCAUCAAUGACUGUAACAACAGAGGAUUGAGCAUCA
B9: chr5:137088537:137088538:-_ENSG00000177733_ENST00000314940|hu_hu|motif|central (ssRNA)
RNA: B8 RNA with U82G, A83G
B10: chr4:57314706:57314707:+_ENSG00000128050_ENST00000264221|hu_mus|hu_hu_hu_mus_True|88_98 (ssRNA)
RNA: GGGAGUUCUACAGUCCGACGAUCCAGAAUUUCAAAAAUAGCCUGUGUAGCAUGACUCAUGAUGUCCACUUCAGUCUGCCCUAUAACAAGGCCAGCAAAACAGAAUUUUGCAGCAAUGAGUUGCUCCUCAGACCACUGUGGAUCCAACAGAGGAUUGAGCAUCA
B11: chr9:15470827:15470828:-_ENSG00000164985_ENST00000397519|hu_hu|motif|central (ssRNA)
RNA: GGGAGUUCUACAGUCCGACGAUCGAAUGUCAAGAGAAGGGCCCCAUUCUCAGGGAUAUAACUGCUAUUCCAGUUUAAUAACGGGCUUCAAAACAAAAUGAAUUUUUAUAUUUUCUAGAUGAAUAAUGUACAACCACCAUCUUCCAACAGAGGAUUGAGCAUCA
B12: chr4:57314706:57314707:+_ENSG00000128050_ENST00000264221|hu_mus|hu_hu_hu_mus_True|48_88 (ssRNA)
RNA: B10 RNA with C42U, G90U

Molecular target: T1, UNK ZnF1-3 (human, UniProt Q9C0B0 31-174)
T1 sequence: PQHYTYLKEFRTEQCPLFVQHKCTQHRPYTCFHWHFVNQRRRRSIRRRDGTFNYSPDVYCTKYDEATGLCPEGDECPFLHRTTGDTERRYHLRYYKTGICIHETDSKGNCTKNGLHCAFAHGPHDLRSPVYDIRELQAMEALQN
Test: nsRBNS (natural sequence RNA bind-n-seq); RBNS binding buffer (assumed for nsRBNS): 25 mM Tris pH 7.5, 150 mM KCl, 3 mM MgCl2, 0.01% Triton X-100, 500 ug/ml BSA, 20 U/ml SUPERase-In, 4 C; UNK is unkempt and MSI1 is Musashi-1; names of the RNAs are library labels; protein concentration not given here; high values mean tight binding

| Binder | binding signal |
| --- | --- |
| B1 | 0.84 enrichment R |
| B2 | 0.462 enrichment R |
| B3 | 0.848 enrichment R |
| B4 | 0.781 enrichment R |
| B5 | 0.616 enrichment R |
| B6 | 3.51 enrichment R |
| B7 | 9.05 enrichment R |
| B8 | 5.73 enrichment R |
| B9 | 6.14 enrichment R |
| B10 | 0.943 enrichment R |
| B11 | 1.6 enrichment R |
| B12 | 0.922 enrichment R |
